# Experimental data published in PubChem BioAssay AID1159580 (chemical genetic matrix, 2015).
# Among all 5,500 compounds or so, about 2,000 (36%) were called active. Another 18% or so got no clear call; they are omitted. The list shows a part of the results. Unmarked numbers belong to inactive results. No stated cut-off is given here; in the data, active means normalized growth mostly below about 0.91 (no sharp cut-off); inconclusive means no clear call, values can overlap the other calls; inactive means mostly above about 0.92.
# Assay: chemical genetic growth profiling, strain panel (AID 1159580);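 further: tested at 20 µM; growth read once vehicle control cultures reached saturation at 30 °C; 1 = growth at the plate median or of vehicle wells; lower values mean less growth of the strain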
# Conditions: growth OD
# [1] = S. cerevisiae deletion strains, locus YDL101C, strain DUN1, active compounds read low
# [2] = S. cerevisiae deletion strains, locus YHR030C, strain SLT2, active compounds read low
smiles,measurement,setting,value
Oc1ccc(N=Nc2ccccn2)c(O)c1,normalized growth,"S. cerevisiae deletion strains, locus YAR019C, strain CDC15, active compounds read low",0.0954 (active)
same,normalized growth,"S. cerevisiae deletion strains, locus YBL105C, strain PKC1, active compounds read low",0.0926 (active)
same,normalized growth,"S. cerevisiae deletion strains, locus YBR135W, strain CKS1, active compounds read low",0.0984 (active)
same,normalized growth,"S. cerevisiae deletion strains, locus YBR136W, strain MEC1, active compounds read low",0.0929 (active)
same,normalized growth,"S. cerevisiae deletion strains, locus YBR160W, strain CDC28, active compounds read low",0.0967 (active)
same,normalized growth,"S. cerevisiae deletion strains, locus YDL017W, strain CDC7, active compounds read low",0.0946 (active)
same,normalized growth,"S. cerevisiae deletion strains, locus YDL028C, strain MPS1, active compounds read low",0.0969 (active)
same,normalized growth,[1],0.103 (active)
same,normalized growth,"S. cerevisiae deletion strains, locus YDL108W, strain KIN28, active compounds read low",0.0995 (active)
same,normalized growth,"S. cerevisiae deletion strains, locus YDL132W, strain cdc53, active compounds read low",0.0971 (active)
same,normalized growth,"S. cerevisiae deletion strains, locus YDL214C, strain PRR2, active compounds read low",0.0962 (active)
same,normalized growth,"S. cerevisiae deletion strains, locus YDR052C, strain DBF4, active compounds read low",0.0928 (active)
same,normalized growth,"S. cerevisiae deletion strains, locus YDR054C, strain cdc34, active compounds read low",0.0989 (active)
same,normalized growth,"S. cerevisiae deletion strains, locus YDR226W, strain ADK1, active compounds read low",0.0953 (active)
same,normalized growth,"S. cerevisiae deletion strains, locus YDR477W, strain SNF1, active compounds read low",0.102 (active)
same,normalized growth,"S. cerevisiae deletion strains, locus YER123W, strain YCK3, active compounds read low",0.108 (active)
same,normalized growth,"S. cerevisiae deletion strains, locus YER133W, strain GLC7, active compounds read low",0.103 (active)
same,normalized growth,"S. cerevisiae deletion strains, locus YFL009W, strain cdc4, active compounds read low",0.0975 (active)
same,normalized growth,"S. cerevisiae deletion strains, locus YFL029C, strain CAK1, active compounds read low",0.0955 (active)
same,normalized growth,"S. cerevisiae deletion strains, locus YFR003C, strain YPI1, active compounds read low",0.0966 (active)
same,normalized growth,"S. cerevisiae deletion strains, locus YFR019W, strain FAB1, active compounds read low",0.0923 (active)
same,normalized growth,"S. cerevisiae deletion strains, locus YFR028C, strain CDC14, active compounds read low",0.0968 (active)
same,normalized growth,"S. cerevisiae deletion strains, locus YGR040W, strain KSS1, active compounds read low",0.0983 (active)
same,normalized growth,"S. cerevisiae deletion strains, locus YGR052W, strain FMP48, active compounds read low",0.121 (active)
same,normalized growth,"S. cerevisiae deletion strains, locus YGR092W, strain DBF2, active compounds read low",0.0944 (active)
same,normalized growth,[2],0.116 (active)
same,normalized growth,"S. cerevisiae deletion strains, locus YHR079C, strain IRE1, active compounds read low",0.12 (active)
same,normalized growth,"S. cerevisiae deletion strains, locus YHR082C, strain KSP1, active compounds read low",0.125 (active)
same,normalized growth,"S. cerevisiae deletion strains, locus YHR205W, strain SCH9, active compounds read low",0.00344 (active)
same,normalized growth,"S. cerevisiae deletion strains, locus YIL147C, strain SLN1, active compounds read low",0.0967 (active)
same,normalized growth,"S. cerevisiae deletion strains, locus YJL095W, strain BCK1, active compounds read low",0.104 (active)
same,normalized growth,"S. cerevisiae deletion strains, locus YJL128C, strain PBS2, active compounds read low",0.102 (active)
same,normalized growth,"S. cerevisiae deletion strains, locus YJL157C, strain FAR1, active compounds read low",0.0922 (active)
same,normalized growth,"S. cerevisiae deletion strains, locus YJR016C, strain ILV3, active compounds read low",0.0883 (active)
same,normalized growth,"S. cerevisiae deletion strains, locus YJR066W, strain TOR1 (second series), active compounds read low",0.0985 (active)
same,normalized growth,"S. cerevisiae deletion strains, locus YJR066W, strain TOR1, active compounds read low",0.114 (active)
same,normalized growth,"S. cerevisiae deletion strains, locus YKL048C, strain ELM1, active compounds read low",0.113 (active)
same,normalized growth,"S. cerevisiae deletion strains, locus YKL067W, strain YNK1, active compounds read low",0.101 (active)
same,normalized growth,"S. cerevisiae deletion strains, locus YKL101W, strain HSL1, active compounds read low",0.0988 (active)
same,normalized growth,"S. cerevisiae deletion strains, locus YKL193C, strain SDS22, active compounds read low",0.0969 (active)
same,normalized growth,"S. cerevisiae deletion strains, locus YKL203C, strain TOR2, active compounds read low",0.102 (active)
same,normalized growth,"S. cerevisiae deletion strains, locus YLR113W, strain HOG1, active compounds read low",0.153 (active)
same,normalized growth,"S. cerevisiae deletion strains, locus YLR133W, strain CKI1, active compounds read low",0.0924 (active)
same,normalized growth,"S. cerevisiae deletion strains, locus YLR403W, strain SFP1, active compounds read low",0.00522 (active)
same,normalized growth,"S. cerevisiae deletion strains, locus YML070W, strain DAK1, active compounds read low",0.103 (active)
same,normalized growth,"S. cerevisiae deletion strains, locus YMR001C, strain CDC5, active compounds read low",0.095 (active)
same,normalized growth,"S. cerevisiae deletion strains, locus YMR205C, strain PFK2 (second series), active compounds read low",0.0981 (active)
same,normalized growth,"S. cerevisiae deletion strains, locus YMR277W, strain FCP1, active compounds read low",0.0981 (active)
same,normalized growth,"S. cerevisiae deletion strains, locus YNL006W, strain LST8, active compounds read low",0.1 (active)
same,normalized growth,"S. cerevisiae deletion strains, locus YNL020C, strain ARK1, active compounds read low",0.0963 (active)
same,normalized growth,"S. cerevisiae deletion strains, locus YNL161W, strain CBK1, active compounds read low",0.0956 (active)
same,normalized growth,"S. cerevisiae deletion strains, locus YNL183C, strain NPR1, active compounds read low",0.123 (active)
same,normalized growth,"S. cerevisiae deletion strains, locus YNL207W, strain RIO2, active compounds read low",0.0923 (active)
same,normalized growth,"S. cerevisiae deletion strains, locus YNL222W, strain SSU72, active compounds read low",0.0956 (active)
same,normalized growth,"S. cerevisiae deletion strains, locus YNL307C, strain MCK1 (second series), active compounds read low",0.0988 (active)
same,normalized growth,"S. cerevisiae deletion strains, locus YOL078W, strain AVO1, active compounds read low",0.0959 (active)
same,normalized growth,"S. cerevisiae deletion strains, locus YOL136C, strain PFK27, active compounds read low",0.0997 (active)
same,normalized growth,"S. cerevisiae deletion strains, locus YOR061W, strain CKA2, active compounds read low",0.097 (active)
same,normalized growth,"S. cerevisiae deletion strains, locus YOR119C, strain RIO1, active compounds read low",0.108 (active)
same,normalized growth,"S. cerevisiae deletion strains, locus YOR231W, strain MKK1, active compounds read low",0.118 (active)
same,normalized growth,"S. cerevisiae deletion strains, locus YOR329C, strain SCD5, active compounds read low",0.0939 (active)
same,normalized growth,"S. cerevisiae deletion strains, locus YPL031C, strain PHO85, active compounds read low",0.101 (active)
same,normalized growth,"S. cerevisiae deletion strains, locus YPL153C, strain RAD53, active compounds read low",0.1 (active)
same,normalized growth,"S. cerevisiae deletion strains, locus YPL204W, strain HRR25, active compounds read low",0.102 (active)
same,normalized growth,"S. cerevisiae deletion strains, locus YPL209C, strain IPL1, active compounds read low",0.0941 (active)
same,normalized growth,"S. cerevisiae deletion strains, locus YPL256C, strain CLN2, active compounds read low",0.155 (active)
same,normalized growth,"S. cerevisiae deletion strains, locus YPR025C, strain CCL1, active compounds read low",0.0983 (active)
same,normalized growth,"S. cerevisiae deletion strains, locus YPR106W, strain ISR1, active compounds read low",0.0922 (active)
same,normalized growth,"S. cerevisiae deletion strains, locus YPR111W, strain DBF20, active compounds read low",0.103 (active)
same,normalized growth,"S. cerevisiae deletion strains, strain NNK1, active compounds read low",0.0965 (active)
same,normalized growth,"S. cerevisiae deletion strains, strain TSCII, active compounds read low",0.0967 (active)
COc1ccc(CCNC(=S)NCCc2ccc(OC)c(OC)c2)cc1OC,normalized growth,"S. cerevisiae deletion strains, locus YAL013W, strain DEP1, active compounds read low",0.998
same,normalized growth,"S. cerevisiae deletion strains, locus YBR229C, strain ROT2, active compounds read low",0.988
same,normalized growth,"S. cerevisiae deletion strains, locus YCL061C, strain MRC1, active compounds read low",0.993
same,normalized growth,[1],0.989
same,normalized growth,"S. cerevisiae deletion strains, locus YDR150W, strain NUM1, active compounds read low",0.985
same,normalized growth,"S. cerevisiae deletion strains, locus YEL061C, strain CIN8, active compounds read low",0.987
same,normalized growth,"S. cerevisiae deletion strains, locus YGR078C, strain PAC10, active compounds read low",0.981
same,normalized growth,[2],1
same,normalized growth,"S. cerevisiae deletion strains, locus YHR087W, strain rtc3, active compounds read low",0.979
same,normalized growth,"S. cerevisiae deletion strains, locus YJL187C, strain SWE1, active compounds read low",0.994
same,normalized growth,"S. cerevisiae deletion strains, locus YJR043C, strain POL32, active compounds read low",0.993
same,normalized growth,"S. cerevisiae deletion strains, locus YJR075W, strain HOC1, active compounds read low",1.04
same,normalized growth,"S. cerevisiae deletion strains, locus YLR039C, strain RIC1, active compounds read low",1.04
same,normalized growth,"S. cerevisiae deletion strains, locus YLR058C, strain SHM2 (second series), active compounds read low",1
same,normalized growth,"S. cerevisiae deletion strains, locus YLR085C, strain ARP6, active compounds read low",1.02
same,normalized growth,"S. cerevisiae deletion strains, locus YLR262C, strain YPT6, active compounds read low",1.02
same,normalized growth,"S. cerevisiae deletion strains, locus YML094W, strain GIM5, active compounds read low",0.981
same,normalized growth,"S. cerevisiae deletion strains, locus YMR219W, strain ESC1, active compounds read low",1
same,normalized growth,"S. cerevisiae deletion strains, locus YMR263W, strain SAP30, active compounds read low",1.06
same,normalized growth,"S. cerevisiae deletion strains, locus YMR307W, strain GAS1, active compounds read low",1.06
same,normalized growth,"S. cerevisiae deletion strains, locus YNL128W, strain TEP1, active compounds read low",1.02
same,normalized growth,"S. cerevisiae deletion strains, locus YNL153C, strain GIM3, active compounds read low",0.992
same,normalized growth,"S. cerevisiae deletion strains, locus YNL298W, strain CLA4 (second series), active compounds read low",1.01
same,normalized growth,"S. cerevisiae deletion strains, locus YNL322C, strain KRE1, active compounds read low",0.992
same,normalized growth,"S. cerevisiae deletion strains, locus YNR030W, strain Alg12, active compounds read low",1
same,normalized growth,"S. cerevisiae deletion strains, locus YPL055C, strain LGE1, active compounds read low",0.982
same,normalized growth,"S. cerevisiae deletion strains, locus YPL241C, strain CIN2, active compounds read low",1.08
same,normalized growth,"S. cerevisiae deletion strains, locus YPR135W, strain CTF4, active compounds read low",1.05
same,normalized growth,"S. cerevisiae strains, strain wild type, active compounds read low",1.01
